# Source: the supplement of paper PMC7411054
# Structures can show the parent of a compound that is named as a salt.
# Assays:
# Conditions in all cases: treatment time: 24 h
# [1] = test system: A549-GM130-SQSTM1; assay: lowest phenotypically active concentration; higher = less potent
# Procedure, shortened: (§1)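 The reporter lines, fifteen in total and built by gene editing in A549, HepG2 and WPMY1 cells, used BFP for segmentation alongside GFP and RFP/FusionRed markers. Each was treated at 0.3, 1, 3 or 9 µM for 24 h in four wells and then imaged live, with live-cell features normalised to solvent control wells. Deviation meant ≥3 of 4 wells beyond the 95th percentile of control Euclidean distances; reproducibility meant a median replicate Pearson correlation above the 95th percentile of non-replicates. Only conditions meeting both were scored as phenotypically active.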
# [2] = test system: A549-ACTB-RAB5A; assay: phenotypically active (imaging signature differs from DMSO and reproducible) at any of 0.3-9 uM (binary (1 = active, 0 = inactive)); higher = active
# Procedure, shortened: as §1
# [3] = test system: A549-CANX-COX4; assay: as above
# Procedure, shortened: as §1
# [4] = test system: A549-GM130-SQSTM1; assay: as above
# Procedure, shortened: as §1
# [5] = test system: A549-TP53BP1-CLTA; assay: as above
# Procedure, shortened: as §1
# [6] = test system: A549-TUBA1B-RELA; assay: as above
# Procedure, shortened: as §1
# [7] = test system: HepG2-ACTB-RAB5A; assay: as above
# Procedure, shortened: as §1
# [8] = test system: HepG2-CANX-COX4; assay: as above
# Procedure, shortened: as §1
# [9] = test system: HepG2-GM130-SQSTM1; assay: as above
# Procedure, shortened: as §1
# [10] = test system: HepG2-TP53BP1-CLTA; assay: as above
# Procedure, shortened: as §1
# [11] = test system: HepG2-TUBA1B-RELA; assay: as above
# Procedure, shortened: as §1
# [12] = test system: WPMY1-ACTB-RAB5A; assay: as above
# Procedure, shortened: as §1
# [13] = test system: WPMY1-CANX-COX4; assay: as above
# Procedure, shortened: as §1
# [14] = test system: WPMY1-GM130-SQSTM1; assay: as above
# Procedure, shortened: as §1
# [15] = test system: WPMY1-TP53BP1-CLTA; assay: as above
# Procedure, shortened: as §1
# [16] = test system: WPMY1-TUBA1B-RELA; assay: as above
# Procedure, shortened: as §1
# [17] = test system: HepG2-ACTB-RAB5A; assay: lowest phenotypically active concentration; higher = less potent
# Procedure, shortened: as §1
# [18] = test system: WPMY1-CANX-COX4; assay: as above
# Procedure, shortened: as §1
# [19] = test system: WPMY1-GM130-SQSTM1; assay: as above
# Procedure, shortened: as §1
# [20] = test system: A549-ACTB-RAB5A; assay: as above
# Procedure, shortened: as §1
Compound,lowest phenotypically active concentration [1] [µM],phenotypically active [2],phenotypically active [3],phenotypically active [4],phenotypically active [5],phenotypically active [6],phenotypically active [7],phenotypically active [8],phenotypically active [9],phenotypically active [10],phenotypically active [11],phenotypically active [12],phenotypically active [13],phenotypically active [14],phenotypically active [15],phenotypically active [16],lowest phenotypically active concentration [17] [µM],lowest phenotypically active concentration [18] [µM],lowest phenotypically active concentration [19] [µM],lowest phenotypically active concentration [20] [µM]
Cn1c(=O)c2nc[nH]c2n(C)c1=O [theophylline],9,0 (inactive),0 (inactive),1 (active),0 (inactive),0 (inactive),0 (inactive),0 (inactive),0 (inactive),0 (inactive),0 (inactive),0 (inactive),0 (inactive),0 (inactive),0 (inactive),0 (inactive),–,–,–,–
COC(=O)C1=CO[C@@H](C)[C@H]2CN3CCc4c([nH]c5ccccc45)[C@@H]3C[C@H]12 [Ajmalicine hydrochloride],–,0 (inactive),1 (active),0 (inactive),0 (inactive),0 (inactive),1 (active),1 (active),0 (inactive),1 (active),0 (inactive),0 (inactive),1 (active),1 (active),0 (inactive),0 (inactive),9,9,3,–
COc1cc2nc3occc3c(OC)c2cc1OC [Kokusaginine],3,0 (inactive),0 (inactive),1 (active),0 (inactive),0 (inactive),0 (inactive),0 (inactive),0 (inactive),0 (inactive),0 (inactive),0 (inactive),0 (inactive),0 (inactive),0 (inactive),0 (inactive),–,–,–,–
OCCOCCN1CCN(C2=Nc3ccccc3Sc3ccccc32)CC1 [Quetiapine hemifumarate],9,0 (inactive),0 (inactive),1 (active),0 (inactive),0 (inactive),0 (inactive),0 (inactive),0 (inactive),0 (inactive),0 (inactive),0 (inactive),0 (inactive),0 (inactive),0 (inactive),0 (inactive),–,–,–,–
Cc1cc(C(C)Nc2ccccc2)c2nc(N3CCOCC3)cc(=O)n2c1 (centres undefined),–,1 (active),0 (inactive),0 (inactive),0 (inactive),0 (inactive),1 (active),0 (inactive),0 (inactive),0 (inactive),0 (inactive),0 (inactive),1 (active),1 (active),0 (inactive),0 (inactive),9,9,9,9
COc1cc(C)c(/C=C/C(C)=C/C=C/C(C)=C/C(=O)O)c(C)c1C [acitretin],–,1 (active),0 (inactive),0 (inactive),0 (inactive),0 (inactive),0 (inactive),0 (inactive),0 (inactive),0 (inactive),0 (inactive),0 (inactive),1 (active),1 (active),0 (inactive),0 (inactive),–,9,9,9
O=c1cc(N2CCOCC2)oc2c(-c3ccccc3)cccc12,9,0 (inactive),0 (inactive),1 (active),1 (active),1 (active),1 (active),0 (inactive),1 (active),1 (active),1 (active),1 (active),1 (active),1 (active),1 (active),0 (inactive),9,9,≤ 0.3,–
"Nc1ncnc2c1nc(Br)n2[C@@H]1O[C@@H]2COP(=O)(O)O[C@H]2[C@H]1O [8-Bromo-cAMP, sodium salt]",–,1 (active),0 (inactive),0 (inactive),0 (inactive),0 (inactive),0 (inactive),0 (inactive),0 (inactive),0 (inactive),0 (inactive),0 (inactive),1 (active),0 (inactive),0 (inactive),0 (inactive),–,9,–,9
